The panel holds about 79,000 compounds, 15% with a hit somewhere; the sample as a whole holds those more often. Unmarked numbers belong to inactive results. Active and inactive are the calls of the source. No stated cut-off is given here; in the data, active means growth inhibition above about 70%; inactive means the rest.
Key:
[1] = NCI Yeast Anticancer Drug Screen. Data for the rad50 strain (AID 155);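 further: 0% = growth of vehicle-only cultures of the same strain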; settings: S. cerevisiae rad50 strain growth inhibition, active compounds read high
Summary of the method: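 Genetically altered yeast (DNA repair pathway); compound treatment; growth inhibition vs vehicle ctrl.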

[2] = NCI Yeast Anticancer Drug Screen. Data for the mec2-1 strain (AID 157); settings: S. cerevisiae mec2-1 strain, active compounds read high
Summary of the method: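 Growth inhibition is read against vehicle-treated controls after compound exposure of the mec2-1 yeast strain, which is defective in DNA damage repair or cell cycle control.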

[3] = NCI Yeast Anticancer Drug Screen. Data for the sgs1 mgt1 strain (AID 161);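 further: 0% = growth of cultures given vehicle only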; settings: S. cerevisiae sgs1 mgt1 strain, active compounds read high
Summary of the method: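 Growth of a repair-deficient yeast mutant was monitored after compound treatment and expressed as inhibition relative to vehicle-treated cultures.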

[4] = NCI Yeast Anticancer Drug Screen. Data for the cln2 rad14 strain (AID 165);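 further: 0% = growth equal to vehicle treated cultures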; settings: S. cerevisiae cln2 rad14 strain, active compounds read high
Summary of the method: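 Growth inhibition, relative to vehicle-treated controls, is the read-out. The test organism is a yeast strain with defined genetic alterations, cln2 rad14.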

[5] = NCI Yeast Anticancer Drug Screen. Data for the bub3 strain (AID 167); settings: S. cerevisiae bub3 mutant strain, active compounds read high
Summary of the method: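 Yeast carrying a defined mutation is treated with each compound, and growth is compared with that of vehicle-exposed cells to give inhibition.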

[6] = NCI Yeast Anticancer Drug Screen. Data for the mlh1 rad18 strain (AID 175); settings: S. cerevisiae mlh1 rad18 strain growth inhibition, active compounds read high
Summary of the method: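 Cells of a genetically altered yeast strain, deficient in DNA damage repair, were treated with compound. Their growth was then compared with that of vehicle-treated cultures to give inhibition.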

[7] = at 5.0 µM (retest, dose inferred, filed as 0.5)
[8] = at 50.0 µM (retest, dose inferred, filed as 5.0)

Compound | growth inhibition [1, 7] | growth inhibition [1, 8] | growth inhibition ([1]; at 50.0 µM) | growth inhibition [2, 7] | growth inhibition [2, 8] | growth inhibition ([2]; at 50.0 µM) | growth inhibition [3, 7] [%] | growth inhibition [3, 8] | growth inhibition ([3]; at 50.0 µM) | growth inhibition [4, 7] [%] | growth inhibition [4, 8] | growth inhibition ([4]; at 50.0 µM) | growth inhibition [5, 7] | growth inhibition [5, 8] | growth inhibition ([5]; at 50.0 µM) | growth inhibition [6, 7] | growth inhibition [6, 8] | growth inhibition ([6]; at 50.0 µM)
O=C(NN=C1CCCCC1)c1ccc([N+](=O)[O-])cc1 | -1% | -7% | -0.5% | -17% | -11% | 0.2% | 13 | 9% | 10.6% | -1 | 10% | 37.5% | 19% | 24% | -2.95% | 4% | 7% | 20.2%
Cc1ccc(O)c(N=Nc2ccc(Cl)cc2)c1 | 0% | 2% | -3.95% | 4% | -2% | -1.95% | -3 | 17% | -20.8% | 1 | -8% | 7.2% | 1% | -8% | 4.4% | -3% | -1% | -23.2%
C=C(C)C1CC/C(C)=C/CCC2(C)OC2CC/C(CO)=C\C1O (stereo not given) | 52% | 89% (active) | 91.1% (active) | 80% (active) | 96% (active) | 93% (active) | 41 | 95% (active) | 93% (active) | 48 | 85% (active) | 91.7% (active) | 90% (active) | 94% (active) | 91.8% (active) | 87% (active) | 96% (active) | 91.5% (active)
Nc1ccc(C(=O)N/C(=C\c2ccc3c(c2)OCO3)c2nc3ccccc3s2)cc1 | 23% | 99% (active) | 97.2% (active) | -2% | 99% (active) | 98.5% (active) | 54 | 99% (active) | 98.2% (active) | 15 | 98% (active) | 96.3% (active) | 32% | 98% (active) | 97.4% (active) | 30% | 98% (active) | 98.4% (active)
COc1ccc(SC2=C(N(C)C)C(=O)c3ccccc3C2=O)cc1 | 2% | 85% (active) | 88.2% (active) | -19% | 79% (active) | 19.8% | 2 | 92% (active) | 63.2% | 54 | 79% (active) | 22.8% | -10% | -46% | 60% | 11% | 88% (active) | 84.5% (active)
O=C1c2ccccc2C(=O)C2(C(c3ccccc3)c3ccccc3)N=NCC12 (stereo not given) | -5% | 15% | 4.15% | -1% | -7% | 11.9% | 0 | 18% | 7.95% | 5 | 5% | -7.15% | 27% | 42% | 30.1% | 13% | 21% | 12.2%
CC(C)(Cl)C(Cl)CC/C(CBr)=C(\Cl)CBr (stereo not given) | 10% | 99% (active) | 73.5% (active) | 17% | 99% (active) | 92.3% (active) | -11 | 98% (active) | 92% (active) | 21 | 95% (active) | 90.2% (active) | 4% | 94% (active) | 92% (active) | 11% | 99% (active) | 4.4%
CN1CCN(CCCCN2c3ccccc3Sc3ccc(C(=O)c4ccccc4)cc32)CC1 | 25% | 27% | 75.6% (active) | 26% | 34% | 22.8% | 27 | 2% | 87.2% (active) | 30 | 18% | -9.8% | 36% | 25% | 22% | 32% | 37% | 60.2%
Cc1ccnc2[nH]c3ccccc3c(=O)c12 | 29% | 98% (active) | 81.5% (active) | 38% | 98% (active) | 69.5% | 18 | 96% (active) | 65.5% | 30 | 96% (active) | 21.4% | 15% | 96% (active) | 65.2% | 36% | 99% (active) | 77.7% (active)
CCCC(=S)N1CCOCC1 | -1% | -2% | -23.9% | -1% | 1% | -4.05% | -1 | -1% | -3.95% | -10 | -4% | 33.2% | -1% | -1% | 12.4% | -2% | -3% | 26.6%
Cc1ccccc1NC(=O)C(=O)C(C#N)c1c(Cl)cccc1Cl (stereo not given) | -13% | 15% | -15.6% | 6% | 11% | 17.1% | -2 | 2% | 25.6% | 0 | 10% | -12.1% | -3% | 25% | 14.7% | 2% | 3% | 25.9%
COc1ccc(CCN2C(=O)C(=O)N(C3CCCCC3)C2=O)cc1OC | -1% | 2% | 75.4% (active) | -1% | 0% | 11.9% | -3 | -3% | 26.9% | -2 | 0% | 12.8% | -2% | -5% | 34.1% | -6% | -8% | 38.4%
CN(C)c1ccc(C2(c3ccc(N(C)C)cc3)OC(=O)c3ccccc32)cc1 | 2% | -6% | 26.6% | 1% | -6% | 14.2% | 1 | -3% | 14.5% | -5 | -26% | 16.9% | 60% | 61% | 82.6% (active) | -9% | -40% | 38.9%
CC(C)(C)OC(=O)C(N(Cc1ccccc1)Cc1ccccc1)N(Cc1ccccc1)Cc1ccccc1 | 0% | 14% | 12.1% | 2% | 9% | 20.6% | 2 | 17% | 24.4% | 3 | 10% | -2.05% | 0% | 11% | 4.75% | 3% | 22% | 30.3%
Cc1cccc2c1NC(c1c(C)[nH]c3ccccc13)C2 (stereo not given) | 1% | 10% | 28.8% | -1% | 5% | 25.3% | -4 | 8% | 27.2% | 0 | -2% | 30.4% | -3% | 17% | 30.1% | -3% | -22% | 67.2%
O=C1OC(=O)c2ccc(S)c3cccc1c23 | -35% | 95% (active) | 81.8% (active) | -25% | 85% (active) | 61.2% | -53 | 86% (active) | 38.6% | -42 | 68% | 36.7% | -32% | 90% (active) | 88.8% (active) | -80% | 95% (active) | 76% (active)
c1ccc2c(c1)Cc1c-2nc2ccccc2c1N1CCOCC1 | 87% (active) | 98% (active) | 97% (active) | 17% | 99% (active) | 91% (active) | 6 | 98% (active) | 82.3% (active) | 18 | 98% (active) | 34.9% | 54% | 98% (active) | 67.5% | 25% | 98% (active) | 89.7% (active)
CC(=O)N(/C=C\c1sc2ccccc2[n+]1C)c1ccccc1 | 38% | 96% (active) | 90.5% (active) | 27% | 98% (active) | 87.5% (active) | 61 | 89% (active) | 84% (active) | 33 | 65% | 89.8% (active) | 27% | 98% (active) | 91.3% (active) | 54% | 97% (active) | 90.6% (active)
COc1ccc(/C(Cl)=C(\C=O)c2ccc(Cl)c(Cl)c2)cc1 | 2% | 49% | 99% (active) | 8% | 70% (active) | 98.9% (active) | 13 | 85% (active) | 99.3% (active) | -10 | 55% | 92.5% (active) | 41% | 82% (active) | 97.8% (active) | 27% | 79% (active) | 98.2% (active)
COc1ccc(OC)c2c1C=CC(Br)=CC2 | 33% | 33% | 55.1% | 24% | 24% | 27% | 26 | 26% | 45.5% | 6 | 6% | 15.4% | 19% | 19% | 40.8% | 30% | 30% | 39.5%

From PubChem BioAssay (NCI)
